From PubChem
a7 integrin act = activators of alpha7 integrin expression for muscular dystrophy; alpha7betagal myoblasts, beta-gal FDG fluorescence, 48 h; Potency, µM (top dose mostly 38.3 µM), without a hit: top-dose activation, actives largely listed as activators; 350,000 tested, 0.064% active;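 note: potency is the fitted concentration of half-maximal effect; 100% = response of the positive control SU9516; nearly all actives have a fitted effect of over 60% in size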
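Alpha7betagal+/- myoblasts (passage 13) were plated 16-24 hr, then exposed to compounds (1:260 dilution of DMSO stock) for 48 hours at 37C. After MPER lysis, β-galactosidase reporter activity was read as FDG fluorescence (ex 480/em 540) after 30 minutes.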
GLA inh pH 4.5 = blocks human alpha-galactosidase A at pH 4.5. P06280. purified enzyme, 4-MU-alpha-Gal fluorescence, pH 4.5. activity change, negative = inhibition, % at 105 µM. 230,000 tested, under 10 active;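 note: 0% = full activity with enzyme and -100% = basal without enzyme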
Menin-MLL TR inh = inhibitors of human menin-MLL interaction, mutant MLL peptide. O00255. Menin + Texas Red MLL mutant peptide, fluorescence polarization. Potency, µM (highest dose often 61.6 µM), for the others: top-dose FP activity change, negative = inhibition, most hits filed as inhibitors. 270,000 tested, 0.23% active; active = well fitted inhibition curve with a large enough effect in the polarisation, with a control signal flat, not every such curve was filed as active; inconclusive = small, poorly fitted or top-dose-only effect, or effect the other way, or a change in a side signal; inactive = no such curve, though single readings can be large or run the other way; the % refers to the polarisation; note: potency is the fitted concentration of half-maximal effect; % of control where 0% means no effect
CXXC DNA block = blocks binding of human MLL CXXC domain to DNA | Q03164 | MLL-CXXC / FITC-HOXA9 DNA fluorescence polarization | 290,000 tested, 0.037% active | AID 2662 | Potency, µM (highest dose often 115 µM), for inactives: at the highest dose activity change, negative = inhibition, actives largely listed as inhibitors; active = well fitted inhibition curve with a large enough effect in the polarisation, with a control signal flat, not every such curve was filed as active; inconclusive = small, poorly fitted or top-dose-only effect, or effect the other way, or a change in a side signal; inactive = no such curve, though single readings can be large or run the other way; the % refers to the polarisation; note: potency is the fitted concentration of half-maximal effect
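Steps: dispense CXXC domain solution (7 uM) → pin compounds or unlabeled HOX-A9 DNA control → 5 min ambient → add FLSN-HOX-A9 solution (50 nM) → spin → 30 min ambient → fluorescence polarization. Tris pH 7.5/NaCl/DTT/BSA buffer.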
Menin MLL FP FL = displaces fluorescein MLL peptide from human menin | Fluorescence polarization, fluorescein-MLL peptide displacement from menin | FP activity change, % at 61.4 µM | 290,000 tested, under 10 active | AID 1766; active = well fitted curve in the direction sought with a large enough effect in the polarisation, not every such curve was filed as active; inconclusive = small, poorly fitted or top-dose-only effect, or effect the other way, or a change in a side signal; inactive = no such curve, though single readings can be large or run the other way; the % refers to the polarisation; note: % of control where 0% means no effect
GLA spleen mod = alpha-galactosidase A (human) modulation; P06280; human spleen homogenate, 4MU-alpha-Gal fluorescence, 40 min; Potency, µM (titrated, usually from 80 µM), inactives show at the highest dose activity change, negative = inhibition, hits mostly inhibitors; 240,000 tested, 0.008% active; AID 2107;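 note: potency is the fitted concentration of half-maximal effect; 0% = enzyme with vehicle and -100% = no enzyme basal signal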
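Spleen homogenate 1 ug + cpd (titration) + 4-MU-alpha-D-galactopyranoside 1 mM; 37C 40 min; 50 mM citrate/phosphate pH 5.0, 0.01% Tween-20; stop pH 10; fluorescence 365/440; AC50 via Hill.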
Active calls of the source: *; ! = not confirmed by another sample; [ ] = dose if it differs, or a comment. The entries come from a sample that favours hits as a whole. Unless noted, calls come from the whole dose curve; as a rule, active = well fitted curve in the direction sought with a large enough effect; inconclusive = small, poorly fitted or top-dose-only effect, or another doubt; inactive = no such curve, though single readings can be large; an effect the other way counts as inactive or inconclusive.

For O=C(O)c1cc(N=Nc2ccc(O)c(C(=O)O)c2)ccc1O the results were Menin-MLL TR inh 40µM*, CXXC DNA block -9% and Menin MLL FP FL -7.
For CCOc1cccc(C(=O)NC(=S)Nc2ccc(N3CCN(CC)CC3)cc2)c1 the results were a7 integrin act -22%, GLA inh pH 4.5 4, Menin-MLL TR inh 7.1µM*, CXXC DNA block -2%, Menin MLL FP FL -8 and GLA spleen mod -1%.
O=C(CN1C(=O)C(=O)N(Cc2ccccc2)C1=O)Nc1cc(Cl)cc(Cl)c1 was read as a7 integrin act -26%, GLA inh pH 4.5 -1, CXXC DNA block 2%, Menin MLL FP FL -1 and GLA spleen mod 8%.
`CCc1c2c(nc3cccc(SC)c13)COC2` gave GLA inh pH 4.5 -6, Menin-MLL TR inh 2%, Menin MLL FP FL 1 and GLA spleen mod 10%.
For C=CCn1c(COc2ccc(Cl)cc2)nnc1SCc1ccc(C#N)cc1 the results were a7 integrin act 11µM*, GLA inh pH 4.5 4, Menin-MLL TR inh inconclusive, CXXC DNA block 10%, Menin MLL FP FL 2 and GLA spleen mod -2%.
COc1ccc(-c2nn(CC(=O)Nc3ccc(Cl)c(Cl)c3)c(=O)c3ccccc23)cc1 was read as a7 integrin act -13%, GLA inh pH 4.5 3, Menin-MLL TR inh 10µM*, CXXC DNA block 17%, Menin MLL FP FL 6 and GLA spleen mod -5%.
Screening O=C(Nc1nc(-c2ccc(S(=O)(=O)N3CCCC3)cc2)cs1)C1COc2ccccc2O1 (stereo unspecified) returned a7 integrin act 23%, GLA inh pH 4.5 -6, Menin-MLL TR inh 10µM*, CXXC DNA block 20%, Menin MLL FP FL 5 and GLA spleen mod 0%.
`COc1ccc(C(=O)Nc2ccccc2C(=O)N/N=C/c2cccc3ccccc23)cc1` gave a7 integrin act -4%, GLA inh pH 4.5 -1, Menin-MLL TR inh 28µM*, CXXC DNA block 31%, Menin MLL FP FL 6 and GLA spleen mod 1%.
For Cc1ccsc1C1NC(=O)c2c(sc3c2CCN(C)C3)N1 (stereo unspecified) the results were a7 integrin act -12%, GLA inh pH 4.5 14, Menin-MLL TR inh -20%, CXXC DNA block 34%, Menin MLL FP FL inconclusive and GLA spleen mod inconclusive.
Screening CN(C)c1ccnc2sc(C(=O)c3ccc(Br)cc3)c(N)c12 returned a7 integrin act 23%, GLA inh pH 4.5 -3, Menin-MLL TR inh inconclusive, CXXC DNA block inconclusive, Menin MLL FP FL inconclusive and GLA spleen mod -4%.
`O=C1[C@@H]2[C@H]3[C@H](O)[C@H](O)C/C(=N/OC[C@@H](O)COCc4ccco4)[C@H]3CC[C@H]2C(=O)N1c1ccc(F)cc1F` gave Menin-MLL TR inh 6%[11.7 µM], Menin MLL FP FL -1[11.7 µM] and GLA spleen mod 0%[17.5 µM].
For COc1ccc(CNC(=O)COC(=O)CCc2c[nH]c3ccccc23)cc1 the results were a7 integrin act 10µM*, GLA inh pH 4.5 3, Menin-MLL TR inh 20%, CXXC DNA block 2%, Menin MLL FP FL -2 and GLA spleen mod 4%.
`C=C1NC(=O)c2cc(CN(C)c3ccc(C(=O)N[C@@H](CCC(=O)O)C(=O)O)s3)ccc2N1` gave Menin-MLL TR inh -3%, CXXC DNA block -6% and Menin MLL FP FL -3.
`CCOc1ccc(NC(=O)CN2C(=O)NC(CCSC)C2=O)cc1` (stereo unspecified) gave a7 integrin act 10µM*, GLA inh pH 4.5 6, Menin-MLL TR inh 7%, CXXC DNA block 5%, Menin MLL FP FL -1 and GLA spleen mod -3%.
For C=CC[C@@](C(C)=O)(C(=O)OC)C(NC(=O)OC(C)(C)C)c1ccccc1 (stereo partly specified) the results were GLA inh pH 4.5 2, Menin-MLL TR inh 3%, Menin MLL FP FL -3 and GLA spleen mod 9%.
`COc1cc(Cl)cc(CN2CCC(CCC(=O)NC3CC3)CC2)c1OC` gave a7 integrin act 7.1µM*, Menin-MLL TR inh -10%, CXXC DNA block 5% and Menin MLL FP FL 6.
`O=C(N/N=C/c1cn[nH]c1-c1ccc(F)cc1)c1ccncc1` gave a7 integrin act 14µM*, GLA inh pH 4.5 2, Menin-MLL TR inh -1%, CXXC DNA block -9%, Menin MLL FP FL 2 and GLA spleen mod -9%.
Screening O=[N+]([O-])c1ccc(Oc2ccc(S(=O)(=O)Nc3ccccc3)cc2)cc1 returned a7 integrin act -9%, GLA inh pH 4.5 -1, Menin-MLL TR inh inconclusive, CXXC DNA block -4%, Menin MLL FP FL 3 and GLA spleen mod 0%.
Screening COc1ccc(Cc2nnc(SCC(=O)Nc3cc(Cl)ccc3OC)[nH]c2=O)cc1 returned a7 integrin act 12%.
CCn1c(=O)c2ccccc2n(Cc2cccc(C)c2)c1=O was read as a7 integrin act -13%, Menin-MLL TR inh 6%, CXXC DNA block -7% and Menin MLL FP FL 1.
Screening N#Cc1cccc(NC(=O)N2CCCC3(CCN(C(=O)c4ccco4)CC3)C2)c1 returned Menin-MLL TR inh 1%, Menin MLL FP FL 0 and GLA spleen mod -2%.
CCOC(=O)C1CCCN(C(=O)CNS(=O)(=O)c2ccc(Br)s2)C1 (stereo unspecified) was read as a7 integrin act 2µM*, GLA inh pH 4.5 5, Menin-MLL TR inh -3%, CXXC DNA block -8%, Menin MLL FP FL -2 and GLA spleen mod -5%.
Screening CCOC(=O)C(=Cc1ccc(F)cc1)C(=O)OCC returned GLA inh pH 4.5 -9, Menin-MLL TR inh inconclusive, CXXC DNA block -2%, Menin MLL FP FL 3 and GLA spleen mod 2%.
For Cc1cc(C=O)c(C)n1-c1sc2c(c1C(=O)O)CCCC2 the results were a7 integrin act 23%, GLA inh pH 4.5 0, Menin-MLL TR inh 0%, CXXC DNA block 6%, Menin MLL FP FL 2 and GLA spleen mod -2%.
For Cc1ccncc1C(=O)O the results were Menin-MLL TR inh 6%, Menin MLL FP FL 7 and GLA spleen mod -11%.
`CCCOc1cccc(C(=O)NC(=S)Nc2ccc(N3CCN(C)CC3)cc2)c1` gave a7 integrin act 10%, GLA inh pH 4.5 4, Menin-MLL TR inh -3%, CXXC DNA block -4%, Menin MLL FP FL 0 and GLA spleen mod -2%.
`Cc1nc2ccc(C(=O)O)cc2c2c1CC(C)S2` (stereo unspecified) gave a7 integrin act -11%, GLA inh pH 4.5 4, Menin-MLL TR inh 20µM*, CXXC DNA block 9%, Menin MLL FP FL 15 and GLA spleen mod -6%.
Fc1ccc(OCc2cc(-c3ccccc3)no2)cc1 was read as a7 integrin act -10%, Menin-MLL TR inh 2%, CXXC DNA block -10% and Menin MLL FP FL 7.
